This note sets out measurements from PubChem BioAssay (NCATS).

SMILES strings stand for the structures. Results filed as inconclusive are left out. A call without a number means that no potency is given here. A number with no mark means an inactive call. Calls of active or inactive are those of the source. Calls follow the shape of the dose curve; as a rule, active = well fitted curve in the direction sought with a large enough effect; inconclusive = small, poorly fitted or top-dose-only effect, or another doubt; inactive = no such curve, though single readings can be large; an effect the other way counts as inactive or inconclusive.

The test system of experiment [1] is Zika virus NS2B-NS3 protease. Description: Primary screen GU AMC qHTS for Zika virus inhibitors (AID 1347154). Also: nearly all actives have a fitted effect of over 70% in size. In short, it runs like this:
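Unlinked Zika NS2B hydrophilic domain–NS3 protease complex at 25 nM in 10 mM Tris-HCl pH 8.0, 0.01% Tween 20, with an AMC peptide substrate. Fluorescence change (340/450 nm) over 15 min at room temperature, normalized to controls, fitted to 4-parameter Hill.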
For orientation: qHTS replaces the single test concentration by a dilution series.

Experiment [2] concerns Zika virus NS2B-NS3 protease (unlinked). Nature of the experiment: Optimization of GU AMC qHTS for Zika virus inhibitors: Unlinked NS2B-NS3 protease assay (AID 1347151). Also: nearly all actives have a fitted effect of over 80% in size. Also: potency is read from the fitted curve at half-maximal effect. As to activity change, negative = inhibition: series mostly up to about 52 µM. The procedure, abridged: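 Fluorescence read-out (340 nm ex / 450 nm em) of AMC peptide cleavage, taken immediately and after 15 min at room temperature (~20% conversion). Enzyme was the unlinked NS2B–NS3 complex at 25 nM in Tris pH 8.0 buffer.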

The subject of experiment [3] is Zika virus NS2B-NS3 protease (linked construct). Description: Primary screen NINDS Rhodamine qHTS for Zika virus inhibitors (AID 1347160). Also: nearly all actives have a fitted effect of over 55% in size. Also: potency is read from the fitted curve at half-maximal effect. In short, it runs like this:
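In 10 mM Tris-HCl pH 8.0 containing 0.01% Tween 20, linked NS2B-NS3 protease (25 nM final) is exposed to test compounds for 15 min. Cleavage of 1.5 microM Rhodamine110 substrate is tracked by fluorescence over 15 min.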

In experiment [4] the test system is Zika virus NS2B-NS3 protease (unlinked complex). Description: Confirmatory screen GU AMC qHTS for Zika virus inhibitors (AID 1347153). Also: nearly all actives have a fitted effect of over 70% in size. The procedure, abridged:
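Compounds were preincubated 15 min at room temperature with 25 nM noncovalent NS2B-NS3 protease at pH 8.0; AMC substrate added at 10 microM and 15-min fluorescence gain (340/450 nm) converted to percent inhibition, fitted 4-parameter.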

The nature of experiment [5]: Confirmatory screen NINDS Rhodamine qHTS for Zika virus inhibitors (AID 1347161). Also: nearly all actives have a fitted effect of over 60% in size. Also: potency is read from the fitted curve at half-maximal effect.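 As to activity change, negative = inhibition: purified Zika NS2B-NS3 protease with linked NS2B cofactor domain and Rhodamine110 peptide substrate; series mostly up to about 110 µM.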 An excerpt:
Avindra Nath, Ph.D., National Institute of Neurological Disorders and Stroke (NINDS), Bethesda, MD
Radhakrishnan Padmanabhan, Ph.D., Georgetown University (GU), Washington D.C.
Zika Virus causes congenital defects, including microcephaly and is associated with Guillain-Barre syndrome, eningoencephalitis and myelitis in infected adult. […] Using a target-based approach, we hope to establish a screening paradigm to uncover novel, cell-active NS2B-NS3 protease (Zika Virus) specific inhibitors from NCATS' collection of small molecules using qHTS.
Four assay panel was created to identify potential Zika Virus inhibitors. Namely, (1) GU unlinked NS2B-NS3 AMC tagged protease qHTS, (2) GU unlinked NS2B-NS3 Rhodamine tagged protease qHTS, (3) NINDS linked NS2B-NS3 AMC tagged protease qHTS, (4) NINDS linked NS2B-NS3 Rhodamine tagged protease qHTS. Active compounds were re-acquired and re-screened to confirm inhibition. Inhibitors were further screened against various confirmatory and counterscreens in dose response format.
Early Translation Branch (ETB)
National Center for Advancing Translational Sciences (NCATS), Rockville, MD
National Institute of Health (NIH), Bethesda, Maryland
For the linked assay, Nath lab (NINDS) provided the purified linked NS2B-NS3 protease which is consists of hydrophilic domain of NS2B linked to the NS3 protease domain by a flexible (-[…]-) linker. Control compound aprotinin is obtained from Thermo Scientific (#78432; Waltham, Massachusetts). Rhodamine110 substrate ([N-Cbz]-Nle-Lys-Arg-Arg-Rhod110-Arg-Arg-Lys-Nle-[N-Cbz]) was purchased from either Genscript or Bachem.
1536-well Protease (Rhodamine110 Substrate) Assay:
Briefly, 3 microL of enzyme (25 nM final concentration), in assay buffer (10 mM Tris-HCl pH 8.0 with 0.01% Tween 20) were dispensed into a 1,536-well solid-bottom black plate (Greiner Bio One, Monroe, NC). Twenty-three nL of compounds (final concentration range 7.28 nM to 114 microM) or control Aprotinin (final concentration range 3.47 nM to 114 microM) were transferred via Wako Pin-tool (Wako Automation, Richmond, VA). Samples were incubated (room temperature, protected from light) for 15 minutes followed by a 1 microL Rhodamine110 substrate addition (1.5 microM final concentration). Plates were then immediately read on a ViewLux High-throughput CCD imager (PerkinElmer, Waltham, MA) equipped with FITC fluorescence optics (480(20) nm excitation, 540(25) nm emission), then incubated (room temperature, protected from light) for 15 minutes (~15% conversion). The change in fluorescence intensity over the 15-minute reaction period was normalized against no-inhibitor and no-enzyme controls and the resulting percent inhibition data were fitted to a 4-parameter Hill equation. Aprotinin was used as intraplate control.

Experiment [6] relates to Zika virus NS2B-NS3 protease (linked). Nature of the experiment: 384 well plate NINDS AMC confirmatory qHTS for Zika virus inhibitors (AID 1347163). Also: potency is read from the fitted curve at half-maximal effect; nearly all actives have a fitted effect of over 50% in size. As to conditions: Recombinant NS2B-NS3 protease, Ac-VKTGKR-AMC fluorescence. The procedure, abridged: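 Linked NS2B-NS3 protease (final 5 nM, 30 nM or 60 nM) was preincubated with compounds (final up to 1 mM) for ~15 minutes. Ac-VKTGKR-AMC substrate (final 30 microM) then reacted for 25 minutes at room temperature in the dark. Fluorescence (ex 355/em 460 nm) was normalized to no-enzyme and no-inhibitor controls.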

The subject of experiment [7] is Zika virus NS2B-NS3 protease (linked construct). Nature of the experiment: 384 well plate NINDS Rhodamine confirmatory qHTS for Zika virus inhibitors (AID 1347164).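 Also: fluorescence from protease cleavage of Ac-LKRR-rhodamine 110 substrate; nearly all actives have a fitted effect of over 65% in size.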 Also: potency is read from the fitted curve at half-maximal effect. As to activity change, negative = inhibition: top concentration of the series differs between compounds. The procedure, abridged:
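Fluorescence read at ex 485 nm/em 538 nm, 25 min after adding 10 microM Ac-LKRR-Rd substrate at room temperature in the dark; signal normalized to no-enzyme and no-inhibitor controls. Enzyme final 5, 30 or 60 nM; compounds, ~15 min preincubation.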

Experiment [8] has as its system Zika virus NS2B-NS3 protease (unlinked complex). Nature of the experiment: Primary screen GU Rhodamine qHTS for Zika virus inhibitors: Unlinked NS2B-NS3 protease assay (AID 1347159). Also: nearly all actives have a fitted effect of over 60% in size. Also: potency is read from the fitted curve at half-maximal effect. In short, it runs like this:
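Percent inhibition derives from the 15-min fluorescence change (ex 480, em 540 nm), normalized to no-enzyme and no-inhibitor wells. Reactions contained 25 nM NS2B-NS3 complex and 1.5 microM substrate in 10 mM Tris-HCl pH 8.0.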

Take `CCOc1ccc2nc(S(N)(=O)=O)sc2c1`: the Potency entry in experiment [1] is “inactive”.
The same measure, in the same setting: to `O=C1C(SCCO)=C(SCCO)C(=O)c2ccccc21` belongs “inactive”.
Regarding `NS(=O)(=O)c1ccc(-n2nc(C(F)(F)F)cc2-c2ccc(Cl)cc2)cc1`, the Potency result in experiment [2] and in experiment [3] was “inactive” each time.
In the case of `O=C(NOCC1CC1)c1cc(Br)c(F)c(F)c1Nc1ccc(I)cc1Cl`, the compound was classed as inactive in experiment [4]. Besides, the Potency is 3.92 µM (active) in experiment [5], 44.7 µM (active) in experiment [6] and 31.6 µM (active) in experiment [7].
Consider `O=C(O)c1cc([N+](=O)[O-])ccc1NCCCc1ccccc1`, for which the Potency entry in experiment [1] is “inactive”.
As for `C=C[C@@H]1CN2CC[C@@H]1C[C@H]2[C@H](O)c1ccnc2ccc(OC)cc12`, the result in experiment [4] was inactive. Also, in experiment [5], the Potency entry was “inactive”.
Take `Cc1cc(NC(=O)Nc2ccc3c(ccn3C)c2)sn1`: the Potency entry in experiment [2] and in experiment [1] was “inactive” each time.
As to `O=C(Nc1ccncc1)c1cc([N+](=O)[O-])ccc1Cl`, the Potency result in experiment [2] and in experiment [1] was “inactive” in each case.
`O=[N+]([O-])c1ccc(CNc2nc(NCc3cccc(C(F)(F)F)c3)nc3nc[nH]c23)cc1`: the Potency result in experiment [2], in experiment [8] and in experiment [3] was “inactive” in each case.
In the case of `COc1ccc(Br)cc1S(=O)(=O)NC(=O)/C=C/c1ccccc1Cc1ccc2ccccc2c1`, the Potency in experiment [2] was 5.32 µM (active); in experiment [5], 1.96 µM (active); in experiment [6], 0.251 µM (active). For the same compound, the Potency result in experiment [7] is “inactive”.
As to `C[N+]1(C)CCC(OC(=O)C(c2ccccc2)c2ccccc2)CC1`, the Potency entry in experiment [2] and in experiment [1] was “inactive” throughout.
For the compound `CS(=O)(=O)c1ccc(-n2nc(C(F)(F)F)cc2-c2ccc(F)cc2)cc1`, the Potency entry in experiment [2], in experiment [8] and in experiment [3] was “inactive” in each case.
`O=C(Nc1ccc2[nH]ncc2c1)C1CCC1`: the Potency entry in experiment [2], in experiment [8] and in experiment [3] was “inactive” in each case.
In the case of `O=C1NC(=O)c2c1c(-c1ccccc1)cc1[nH]c3ccc(O)cc3c21`, the Potency result in experiment [2] and in experiment [1] was “inactive” throughout.
In the case of `COc1cc2c3cc1Oc1cc(ccc1O)C[C@@H]1c4c(cc(OC)c(O)c4Oc4ccc(cc4)C[C@@H]3N(C)CC2)CC[N+]1(C)C`, the Potency result in experiment [1] was “inactive”.
The same measure, in the same setting: as for `Cc1c(N)c(=O)n(-c2ccccc2)n1C`, the entry is “inactive”.
As to `CCN(CC)CCCCNc1ncc2cc(-c3c(Cl)cccc3Cl)c(NC(=O)NC(C)(C)C)nc2n1`, in experiment [2], the Potency is 2.99 µM (active). Besides, the Potency result in experiment [8] and in experiment [3] was “inactive” throughout.
With `CN(CCCOc1ccc(Cc2ccccc2)cc1)CCC(=O)O`, the Potency result in experiment [2], in experiment [8] and in experiment [3] was “inactive” each time.
Take `Nc1nc2ccc([N+](=O)[O-])cc2s1`: the Potency entry in experiment [1] was “inactive”.
As to `CCNc1nc2c(ncn2[C@H]2C[C@H](O)[C@@H](CO)O2)c(=O)[nH]1`, the Potency result in experiment [2], in experiment [8] and in experiment [3] was “inactive” in each case.
`COc1cc(SC)ccc1C(=O)N1CCC(Cc2ccccc2)CC1`: the Potency result in experiment [2] and in experiment [1] was “inactive” each time.
Turning to `COc1cc(NC(C)CCCN)c2ncccc2c1` (stereo not drawn), the Potency entry in experiment [1] was “inactive”.
As to `Nc1nc(Cl)nc2c1ncn2[C@@H]1O[C@H](CO)[C@@H](O)[C@H]1O`, the Potency entry in experiment [2] and in experiment [1] was “inactive” in each case.
Turning to `Ic1ccc(N2CCN(Cc3c[nH]c4ncccc34)CC2)cc1`, in experiment [1], the Potency result was “inactive”.
With `Nc1ncnc2c1ncn2[C@@H]1O[C@H](COP(=O)(O)CP(=O)(O)OP(=O)(O)O)[C@@H](O)[C@H]1O`, the Potency result in experiment [2] and in experiment [1] was “inactive” throughout.
Consider `Fc1ccc2[nH]c(CN3CCN(c4ccccn4)CC3)cc2c1`, for which the Potency entry in experiment [2], in experiment [8] and in experiment [3] was “inactive” in each case.
For `NC(=S)NCCC[C@H](N)C(=O)O`, in experiment [1], the Potency result is “inactive”.
The same measure, in the same setting: as for `O=C(O)Cc1ccc(-c2ccccc2)cc1`, the entry is “inactive”; as for `O=C(CCN1CCN(CCO)CC1)N1c2ccccc2Sc2ccc(C(F)(F)F)cc21`, “inactive”; as for `CC(C)(C)c1nnc(NS(=O)(=O)c2ccc(N)cc2)s1`, “inactive”.
The same measure, in the same setting: as for `Oc1c(Br)cc(Br)c2cccnc12`, the entry is “inactive”.
For `O=C(O)[C@H](CC(=O)N1C[C@H]2CCCC[C@H]2C1)Cc1ccccc1`, the Potency result in experiment [3] is “inactive”.
Consider `CN1[C@@H]2CC[C@H]1CC(OC(c1ccccc1)c1ccccc1)C2` (stereo partly drawn), for which the Potency entry in experiment [8] and in experiment [3] was “inactive” throughout.
For `COc1ccc(-c2cc(=S)ss2)cc1`, the Potency entry in experiment [1] was “inactive”.
In the case of `CC1(C)S[C@@H]2[C@H](NC(=O)[C@H](NC(=O)N3CCN(S(C)(=O)=O)C3=O)c3ccccc3)C(=O)N2[C@H]1C(=O)O`, the Potency result in experiment [8] and in experiment [3] was “inactive” throughout.
For `CC(=O)c1ccc(OCC(=O)N2CCCCC2)cc1`, the Potency result in experiment [1], in experiment [8] and in experiment [3] was “inactive” throughout.
`O=C(O)Cc1cccc(-c2cc(CCCCCCc3ccc(O[C@H]4O[C@H](CO)[C@@H](O)[C@H](O)[C@@H]4O)c(-c4cccc(CC(=O)O)c4)c3)ccc2O[C@H]2O[C@H](CO)[C@@H](O)[C@H](O)[C@@H]2O)c1`: the activity change, negative = inhibition in experiment [1] is 1.91% [at 0.59 µM]; in experiment [8], 17.6% [at 1.28 µM]; in experiment [3], 11.1% [at 0.684 µM].
With `C=CCCCCCCCCC(=O)O`, the Potency entry in experiment [1] was “inactive”.
For the compound `CN1[C@@H]2CC[C@H]1CC(OC(=O)C(CO)c1ccccc1)C2` (stereo partly drawn), the Potency result in experiment [8] and in experiment [3] was “inactive” each time.
As for `CCNC(=O)[C@H]1O[C@@H](n2cnc3c(N)nc(NCCc4ccc(CCC(=O)O)cc4)nc32)[C@H](O)[C@@H]1O`, the Potency result in experiment [8] and in experiment [3] was “inactive” each time.
In the case of `CC(C(=O)O)c1ccc2c(c1)[nH]c1ccc(Cl)cc12` (stereo not drawn), the Potency entry in experiment [1] was “inactive”. Also, in experiment [8], the Potency was 35.5 µM (active).
Take `CC(=O)SCC(CC(=O)c1ccc(C)cc1)C(=O)O` (stereo not drawn): the Potency result in experiment [1], in experiment [8] and in experiment [3] was “inactive” each time.
`Cc1onc(-c2c(F)cccc2Cl)c1C(=O)N[C@@H]1C(=O)N2[C@@H]1SC(C)(C)[C@@H]2C(=O)O`: the Potency result in experiment [8] and in experiment [3] was “inactive” in each case.
Regarding `O=C(O)c1cc(O)c(O)c(O)c1`, the Potency entry in experiment [1] was “inactive”. The Potency in experiment [3] was 49.3 µM (active).
For `COc1cc(/C=C/C(=O)N2CCN(CC(=O)N3CCCC3)CC2)cc(OC)c1OC`, the Potency entry in experiment [8] and in experiment [3] was “inactive” throughout.
